# Assay results taken from PubChem BioAssay AID504847 (National Center for Advancing Translational Sciences (NCATS), 2011).
# “And” between values parts separate entries of the source, which are not always exact repeats. Equal values may be shown once. Out of some 400,000 compounds screened, about 3,700 (0.93%) were called active. Another 3% or so got no clear call; they are omitted. The call rests on the fitted dose curve; in most records, active means well fitted inhibition curve with a large enough effect; inconclusive means small, poorly fitted or top-dose-only effect, or another doubt; inactive means no such curve, though single readings can be large or run the other way. Only a selection was taken, and actives are over-represented in it overall.
# Biological target: Vitamin D3 receptor (Homo sapiens) (UniProt P11473)
# Assay: Inhibitors of the vitamin D receptor (VDR): qHTS
# Conditions: VDR-SRC2-3 peptide fluorescence polarization, 2 h; max response, negative = inhibition: active compounds read low
# Procedure, shortened: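 After 23 nl compound addition and a short centrifugation, plates sat for 2 hours at ambient temperature; polarization of fluorescence then indicated loss of VDR binding to peptide SRC2-3.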
# On the % scale 0 is the no-effect control and ±100 the full control effect; potency means the concentration at half of the fitted maximal effect.
# Vitamin D3 receptor (Homo sapiens), sequence (P11473 whole entry, looked up): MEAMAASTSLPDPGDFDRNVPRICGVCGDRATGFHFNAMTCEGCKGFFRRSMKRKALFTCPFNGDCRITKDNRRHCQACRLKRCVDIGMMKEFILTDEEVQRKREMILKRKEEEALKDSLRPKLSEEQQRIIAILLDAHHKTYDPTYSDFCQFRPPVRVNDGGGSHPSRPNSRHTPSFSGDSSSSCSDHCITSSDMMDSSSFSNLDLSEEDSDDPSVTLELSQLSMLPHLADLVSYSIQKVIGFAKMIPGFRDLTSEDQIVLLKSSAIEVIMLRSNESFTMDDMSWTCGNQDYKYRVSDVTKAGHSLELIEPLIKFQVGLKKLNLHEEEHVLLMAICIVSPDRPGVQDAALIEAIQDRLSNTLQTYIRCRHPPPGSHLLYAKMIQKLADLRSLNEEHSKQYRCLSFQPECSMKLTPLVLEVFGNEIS
SMILES,"max response, negative = inhibition",Potency
CCOC(OCC)OCC,-7.21% (inactive),
O=C(CSc1nc2ccccc2o1)N/N=C/c1ccccc1C(=O)O,-26.3% (inactive),
Cc1ccc(-c2nc3cccc(C)n3c2Nc2ccc3c(c2)OCCO3)cc1,-25.9% (inactive),
COc1ccccc1OCC(=O)Nc1nnc2n1CCS2,-3.73% (inactive),
CC(C)(C)c1ccc(C(=O)NNC(=O)Cc2ccccc2)cc1,3.53% (inactive),
O=C(O)c1ccc2c(c1)C(=O)N(c1ccc(/C=C/C(=O)c3ccccc3)cc1)C2=O,,20 µM (active)
Cc1ccccc1NC(=O)CCOc1ccccc1,-6.86% (inactive) and -22.6% (inactive),
COc1ccc(CCNC(=O)CCCCn2c(=O)c3ccccc3n(Cc3ccccc3C)c2=O)cc1OC,7.91% (inactive),
CCCCc1nn(-c2ccccc2C(F)(F)F)c(=O)n1Cc1ccc(-c2ccccc2S(=O)(=O)NC(=O)c2sccc2C)cc1,,44.7 µM (active)
O=C(c1ccco1)N(Cc1cccs1)c1ccc(O)cc1,-6.28% (inactive),
O=C(/C=C(O)/C=C/c1ccc(O)cc1)/C=C/c1ccc(O)cc1,-24.8% (inactive),
CCn1cc(CCC(=O)NCc2ccc(F)cc2)c2ccccc21,-3.64% (inactive),
O=C(Nc1ccc2ccccc2c1[N+](=O)[O-])c1ccccc1,-2.31% (inactive),
O=c1cc(CO)oc(C(Nc2cccc([N+](=O)[O-])c2)c2ccccn2)c1O (centres undefined),,79.4 µM (active)
COc1ccc(NC(=O)C(=O)NCc2ccco2)cc1,-7.31% (inactive),
COc1ccc(Cl)cc1NC(=O)C(C)Sc1nc2c(c(=O)[nH]1)CCCC2 (centres undefined),5.96% (inactive),
O=C1C(c2ccccn2)=[N+]([O-])c2ccccc21,,12.6 µM (active)
CCc1nnc(SCC(=O)Nc2cc(OC)ccc2OC)nc1CC,8.11% (inactive),
COc1ccc(-c2nc3scc(CCNS(=O)(=O)c4cc(F)ccc4OC)n3n2)cc1OC,0.564% (inactive),
CC(C)(C)c1ccc(S(=O)(=O)Nc2ccc(O)c(Sc3nc4ccccc4s3)c2)cc1,-10.5% (inactive),
Cc1cccc(OCCSc2nc3ccc(NC(=O)COc4ccccc4C)cc3s2)c1,4.41% (inactive),
CCOC(=O)Cc1csc(SCC(=O)Nc2ccc(C)cc2F)n1,-24.6% (inactive),
Cc1ccc(S(=O)(=O)c2nc(-c3cccs3)oc2N2CCCCC2)cc1,28.2% (inactive),
O=C(CCN1CCN(C/C=C/c2ccccc2)CC1)Nc1ccccc1Cl,-1.78% (inactive),
